Measurements as given in the supplement of paper PMC8728848.
Shown is part of a subset that was picked to be rich in the strongest signals.

What was measured:
Assay in all cases: glycan array binding signal (z-score within array); higher = stronger binding
Conditions in all cases: glycan notation: IUPAC condensed, linker removed; mutation: R186I
[1] = target: Fuc(a1-2)Gal(b1-3)GalNAc(b1-3)Gal
How it was run: (§1)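 Negative Z-scores can be read as non-binding. The Z-score is calculated within each array and then averaged across arrays of one protein sequence at different concentrations or buffers and across linkers. Arrays, 3228 in all, were curated from the Consortium for Functional Glycomics database and kept only where the protein sequence was available.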

[2] = target: Fuc(a1-2)Gal(b1-3)GalNAc(b1-3)Gal(a1-4)Gal(b1-4)Glc
How it was run: as §1

[3] = target: Fuc(a1-2)Gal(b1-3)GlcNAc(b1-3)[Fuc(a1-3)[Gal(b1-4)]GlcNAc(b1-6)]Gal(b1-4)Glc
How it was run: as §1

[4] = target: Fuc(a1-2)Gal(b1-4)GlcNAc(b1-2)Man(a1-3)[Fuc(a1-2)Gal(b1-4)GlcNAc(b1-2)Man(a1-6)]Man(b1-4)GlcNAc(b1-4)GlcNAc
How it was run: as §1

[5] = target: Fuc(a1-2)[Gal(a1-3)]Gal(b1-3)GlcNAc(b1-2)Man(a1-3)[Fuc(a1-2)[Gal(a1-3)]Gal(b1-3)GlcNAc(b1-2)Man(a1-6)]Man(b1-4)GlcNAc(b1-4)GlcNAc
How it was run: as §1

[6] = target: Fuc(a1-2)[Gal(a1-3)]Gal(b1-4)GlcNAc(b1-2)Man(a1-3)[Fuc(a1-2)[Gal(a1-3)]Gal(b1-4)GlcNAc(b1-2)Man(a1-6)]Man(b1-4)GlcNAc(b1-4)GlcNAc
How it was run: as §1

[7] = target: Fuc(a1-2)[GalNAc(a1-3)]Gal(b1-3)GlcNAc(b1-2)Man(a1-3)[Fuc(a1-2)[GalNAc(a1-3)]Gal(b1-3)GlcNAc(b1-2)Man(a1-6)]Man(b1-4)GlcNAc(b1-4)GlcNAc
How it was run: as §1

[8] = target: Fuc(a1-2)[GalNAc(a1-3)]Gal(b1-4)GlcNAc(b1-2)Man(a1-3)[Fuc(a1-2)[GalNAc(a1-3)]Gal(b1-4)GlcNAc(b1-2)Man(a1-6)]Man(b1-4)GlcNAc(b1-4)GlcNAc
How it was run: as §1

[9] = target: Fuc(a1-2)[GalNAc(a1-3)]Gal(b1-4)GlcNAc(b1-3)Gal(b1-4)GlcNAc(b1-3)Gal(b1-4)GlcNAc
How it was run: as §1

[10] = target: Fuc(a1-3)[Gal3S(b1-4)]GlcNAc
How it was run: as §1

[11] = target: Fuc(a1-3)[Gal3S(b1-4)]GlcNAc6S
How it was run: as §1

Gal(a1-4)Gal(b1-4)GlcNAc = target: Gal(a1-4)Gal(b1-4)GlcNAc
How it was run: as §1

[12] = target: Gal(b1-3)Gal(b1-4)GlcNAc(b1-2)Man(a1-3)[Gal(b1-3)Gal(b1-4)GlcNAc(b1-2)Man(a1-6)]Man(b1-4)GlcNAc(b1-4)GlcNAc
How it was run: as §1

[13] = target: Gal(b1-3)GalNAc(a1-3)[Fuc(a1-2)]Gal(b1-4)GlcNAc
How it was run: as §1

[14] = target: Gal(b1-3)GlcNAc(b1-3)Gal(b1-4)GlcNAc
How it was run: as §1

[15] = target: Gal(b1-3)GlcNAc(b1-3)Gal(b1-4)[Fuc(a1-3)]GlcNAc(b1-6)[Gal(b1-3)GlcNAc(b1-3)]Gal(b1-4)Glc
How it was run: as §1

[16] = target: Gal(b1-3)GlcNAc(b1-6)Gal(b1-4)GlcNAc
How it was run: as §1

[17] = target: Gal(b1-3)[Fuc(a1-4)]GlcNAc(b1-2)Man(a1-3)[Gal(b1-3)[Fuc(a1-4)]GlcNAc(b1-2)Man(a1-6)]Man(b1-4)GlcNAc(b1-4)GlcNAc
How it was run: as §1

[18] = target: Gal(b1-3)[GlcNAc(b1-6)]GalNAc
How it was run: as §1

[19] = target: Gal(b1-4)GlcNAc(b1-3)Gal(b1-3)GlcNAc
How it was run: as §1

[20] = target: Gal(b1-4)GlcNAc(b1-3)[Gal(b1-4)GlcNAc(b1-6)]Gal(b1-4)GlcNAc
How it was run: as §1

Gal3S(b1-4)Glc = target: Gal3S(b1-4)Glc
How it was run: as §1

[21] = target: Gal3S(b1-4)[Fuc(a1-3)]Glc
How it was run: as §1

[22] = target: GalNAc(b1-3)Gal(a1-4)Gal(b1-4)GlcNAc(b1-3)Gal(b1-4)Glc
How it was run: as §1

Glc(a1-6)Glc(a1-6)Glc = target: Glc(a1-6)Glc(a1-6)Glc
How it was run: as §1

GlcNAc(b1-3)Man = target: GlcNAc(b1-3)Man
How it was run: as §1

[23] = target: Man(a1-2)Man(a1-3)[Man(a1-2)Man(a1-6)]Man(a1-6)[Man(a1-2)Man(a1-2)Man(a1-3)]Man
How it was run: as §1

Man(a1-6)Man = target: Man(a1-6)Man
How it was run: as §1

[24] = target: Neu5Ac(a2-3)Gal(b1-4)GlcNAc(b1-2)Man(a1-3)[GlcNAc(b1-2)Man(b1-4)GlcNAc(b1-2)Man(a1-6)]Man(b1-4)GlcNAc(b1-4)GlcNAc
How it was run: as §1

[25] = target: Neu5Ac(a2-3)Gal(b1-4)[Fuc(a1-3)]GlcNAc
How it was run: as §1

[26] = target: Neu5Ac(a2-6)Gal(b1-4)GlcNAc(b1-3)Gal(b1-4)GlcNAc(b1-3)Gal(b1-4)GlcNAc
How it was run: as §1

[27] = target: Neu5Ac9Ac(a2-6)Gal(b1-4)GlcNAc
How it was run: as §1

[28] = target: Neu5Gc(a2-3)Gal(b1-4)GlcNAc
How it was run: as §1

[29] = target: Neu5Gc(a2-3)Gal(b1-4)[Fuc(a1-3)]GlcNAc
How it was run: as §1

B1: Gal 3 (Homo sapiens), P17931 (protein)
chain: MADNFSLHDALSGSGNPNPQGWPGAWGNQPAGAGGYPGASYPGAYPGQAPPGAYPGQAPPGAYHGAPGAYPGAPAPGVYPGPPSGPGAYPSSGQPSAPGAYPATGPYGAPAGPLIVPYNLPLPGGVVPRMLITILGTVKPNANILDFQRGNDVAFHFNPRFNENNRRVIVCNTKLDNNWGREEIQSVFPFESGKPFKIQVLVEPDHFKVAVNDAHLLQYNHRVKKLNEISKLGISGDIDLTSASYTMI
glycan array binding signal (z-score) [1]: -0.188
glycan array binding signal (z-score) [2]: -0.055
glycan array binding signal (z-score) [3]: -0.187
glycan array binding signal (z-score) [4]: 2.01
glycan array binding signal (z-score) [5]: 5.08
glycan array binding signal (z-score) [6]: 10.8
glycan array binding signal (z-score) [7]: 3.39
glycan array binding signal (z-score) [8]: 8.83
glycan array binding signal (z-score) [9]: -0.113
glycan array binding signal (z-score) [10]: -0.147
glycan array binding signal (z-score) [11]: -0.154
glycan array binding signal (z-score) (Gal(a1-4)Gal(b1-4)GlcNAc): -0.127
glycan array binding signal (z-score) [12]: 11.1
glycan array binding signal (z-score) [13]: -0.146
glycan array binding signal (z-score) [14]: -0.166
glycan array binding signal (z-score) [15]: -0.002
glycan array binding signal (z-score) [16]: -0.173
glycan array binding signal (z-score) [17]: -0.173
glycan array binding signal (z-score) [18]: -0.128
glycan array binding signal (z-score) [19]: 0.065
glycan array binding signal (z-score) [20]: 0.077
glycan array binding signal (z-score) (Gal3S(b1-4)Glc): -0.189
glycan array binding signal (z-score) [21]: -0.171
glycan array binding signal (z-score) [22]: 2.69
glycan array binding signal (z-score) (Glc(a1-6)Glc(a1-6)Glc): -0.021
glycan array binding signal (z-score) (GlcNAc(b1-3)Man): -0.189
glycan array binding signal (z-score) [23]: -0.075
glycan array binding signal (z-score) (Man(a1-6)Man): -0.185
glycan array binding signal (z-score) [24]: -0.073
glycan array binding signal (z-score) [25]: -0.164
glycan array binding signal (z-score) [26]: -0.107
glycan array binding signal (z-score) [27]: -0.185
glycan array binding signal (z-score) [28]: -0.157
glycan array binding signal (z-score) [29]: -0.165
